Bioassay records: PubChem, National Center for Advancing Translational Sciences (NCATS)
D2 ag-1: HTS Assay for Allosteric Agonists of the Human D2 Dopamine Receptor: Primary Screen for Agonists. HEK293 T-REx D2 cells, calcium flux agonist mode. activation, % at 2 µM. hit rate 0.53% among 340,000. AID 485358, 2010;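 active means activation over 3 SD above normal in the single-dose calcium agonist read, cut at about 30% in these data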; further: 0% is about no effect
Target sequence (P14416 whole entry, looked up): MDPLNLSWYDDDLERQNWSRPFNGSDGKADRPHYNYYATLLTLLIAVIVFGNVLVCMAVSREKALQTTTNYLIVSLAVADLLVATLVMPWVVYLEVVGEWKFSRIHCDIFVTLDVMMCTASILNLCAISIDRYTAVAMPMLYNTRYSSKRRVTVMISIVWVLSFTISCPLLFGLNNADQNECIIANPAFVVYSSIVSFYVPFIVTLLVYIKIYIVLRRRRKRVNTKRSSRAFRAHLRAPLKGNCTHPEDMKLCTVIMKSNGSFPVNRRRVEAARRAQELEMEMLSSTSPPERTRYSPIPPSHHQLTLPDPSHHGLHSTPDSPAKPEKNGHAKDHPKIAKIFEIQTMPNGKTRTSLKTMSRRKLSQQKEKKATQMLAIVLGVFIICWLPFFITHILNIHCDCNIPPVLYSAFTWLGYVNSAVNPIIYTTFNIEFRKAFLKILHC
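Tetracycline-induced HEK293 Trex cells with D2 receptor force-coupled to calcium signaling, plated overnight at 30 C and loaded with no-wash calcium dye. Calcium flux read kinetically for 180 s after compound addition; responses flag agonists.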
D2 ag-2: Beta-Arrestin HTS for Positive Allosteric Modulators of the Human D2 Dopamine Receptor: Agonists | D(2) dopamine receptor (Homo sapiens), P14416 | DiscoveRx PathHunter D2 beta-arrestin, luminescence, 90 min; 100% = 57 uM dopamine signal | activation, % (no concentration beside the values) | hit rate 0.084% among 360,000 | AID 624465, 2012; in the data active means activation above about 40%
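DiscoveRx PathHunter D2 beta-arrestin cells (2,100/well) attached overnight, then compound-stimulated 90 min at 37 C in HBSS/10 mM HEPES/0.1% Tween-20 buffer; beta-galactosidase complementation read by luminescence after 1 h at ambient temperature. Dopamine 57 uM final (EC100) as control.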
D2 PAM-1: HTS Assay for Positive Allosteric Modulators of the Human D2 Dopamine Receptor: Primary Screen for Potentiators; hit rate 0.34% among 340,000; D(2) dopamine receptor (Homo sapiens), P14416; HEK293 T-REx D2, calcium flux, EC20 dopamine potentiation; AID 485347, 2010; potentiation, % at 10 µM;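 active means potentiation over 3 SD above the plate norm, cut at about 30% in these data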; further: 0% is about no effect
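Tetracycline-induced Hek293 Trex D2 cells, force-coupled to calcium, loaded with no-wash calcium dye. Compound added with 180 s kinetic read for agonism, then EC20 dopamine and a further 180 s read for potentiation.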
D2 antag: HTS Assay for Allosteric Antagonists of the Human D2 Dopamine Receptor: Primary Screen for Antagonists; hit rate 2% among 340,000; HEK293 TREx D2 cells, calcium flux, dopamine EC80; inhibition, % at 10 µM; in the data active means inhibition above about 30%; inactive means below that, where a call was filed; further: 0% is about no effect
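Overnight-induced (tetracycline, 30 C) HEK293 T-REx cells carrying force-coupled D2 receive a no-wash calcium dye, then compound, then EC80 dopamine at 180 s; signals are read kinetically throughout.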
D2 PAM-2: Beta-Arrestin HTS for Positive Allosteric Modulators of the Human D2 Dopamine Receptor: Potentiators; D(2) dopamine receptor (Homo sapiens), P14416; DiscoveRx D2 beta-arrestin cells, luminescence, 90 min; 100% = 57 uM dopamine signal; potentiation, % (test concentration not listed); hit rate 0.23% among 360,000; AID 624464, 2012; in the data active means potentiation above about 50%
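PathHunter beta-arrestin assay in DiscoveRx D2 cells. Compounds were added with an EC20 of dopamine (50 nM final) for 90 min at 37 deg C. Luminescence was read 1 h after detection reagent, with 57 uM dopamine as the EC100 control.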
Numbers without * were called inactive; ? = inconclusive; · = no result shown. In the library only some 2.4% were active in any assay of this set; here they are far more common.

SMILES	D2 ag-1	D2 ag-2	D2 PAM-1	D2 antag	D2 PAM-2
COc1cc(CNC(=O)c2cc(-c3cc(OC)ccc3Cl)n[nH]2)cc(OC)c1	·	4.3	·	·	-12.0
CC1=C(C)/C(=N\OS(=O)(=O)c2ccc(C)cc2)C=CC1=O	·	48.1*	-1.9	·	67.0*
Nc1c(C(=O)c2ccccc2)sc2nsc(SCCN3CCOCC3)c12	31.8*	0.5	-3.6	1.8	2.3
CCCN(CCC)CCNC(=O)C1CCN(S(=O)(=O)c2cccc3nsnc23)CC1	0.8	6.0	-6.0	37.5*	-13.9
Cc1ccc(S(=O)(=O)/N=C2\C=C(NS(=O)(=O)c3ccccc3)C(=O)c3ccccc32)cc1	·	-2.8	·	·	1.4
CCC(C)NC(=O)C1CCN(C(=O)c2ccccc2)CC1 (stereo unspecified)	0.1	0.0	6.4	8.6	-4.6
CCc1ccc(S(=O)(=O)Nc2cccc(-c3ccc(N4CCOCC4)nn3)c2)cc1	-1.2	·	5.6	·	·
C=CCN1C(=O)N/C(=C/c2ccc(C)o2)C1=O	39.2*	-11.1	-14.8	-3.1	-20.8
Oc1ccc(C(=S)N2CCCC2)cc1	0.5	-2.2	-5.5	9.2	-4.0
COC(=O)c1c(CSc2cccc(C)c2)noc1C(=O)NCc1ccco1	-2.4	-0.8	-9.6	-0.3	-23.2
COc1ccc(COc2ccsc2C(=O)Nc2ccc(Cl)cc2)cc1	0.5	-0.9	16.3	39.9*	-10.0
CCCSc1nc2sc3c(c2c(=O)n1-c1ccccc1)CCC(C)C3 (stereo unspecified)	2.3	·	14.5	·	·
N/C(=N\OC(=O)c1cccc(F)c1)c1ccccc1	0.0	?	4.6	-1.7	56.8*
Cc1cc(C)nc(SCc2cn3ccccc3n2)n1	-0.8	-0.1	-1.4	38.3*	10.5
COC(=O)CC1Oc2ccc(C)cc2-n2cc(-c3ccc(C)cc3)nc21 (stereo unspecified)	-0.3	·	-8.5	·	·
CC(=O)Nc1ccc(S(=O)(=O)NC2(C(F)(F)F)C(=O)Nc3c2c(=O)[nH]c(=O)n3-c2ccc(C)cc2)cc1 (stereo unspecified)	-1.3	·	·	·	·
C=C1CCN([C@@H](C)C(=O)OCc2cccc(C)c2)S(=O)(=O)c2ccccc21	0.5	3.7	12.2	31.0*	0.5
COc1ccc(CCN2CC(C(=O)Nc3ccccc3F)CC2=O)cc1OC (stereo unspecified)	0.0	-1.0	-7.1	-7.7	-3.7
COc1ccc(-n2c(SCC(=O)Nc3cc(C)on3)nc3c(c2=O)SCC3)cc1	-0.6	-1.7	-6.9	6.8	-2.7
COC(=O)c1cc2c(=O)c3ccccc3oc2nc1C	-0.3	-1.5	11.6	-0.1	-5.9
O=C(CN1CCCCCC1)Nc1ccc(Br)cc1	1.8	7.0	-23.4	76.8*	-19.4
Cn1c(SCC(=O)NCc2ccc(F)cc2)ncc(C(=O)Nc2ccccc2)c1=O	-0.2	-4.5	9.0	32.1*	-33.1
O=C(OCn1nnc2ccccc2c1=O)c1cc2ccccc2o1	0.6	-0.1	8.2	68.6*	-4.6
O=C(c1ccco1)N1CCN(C(=O)C2CCN(S(=O)(=O)c3cnc[nH]3)CC2)CC1	0.6	-1.9	13.1	51.6*	-19.0
COc1ccc(C)cc1N/C(N)=N/c1nc(C)cc(C)n1	6.0	-3.6	-3.4	-6.7	-16.6
Cc1ccc(-c2nc(S(=O)(=O)c3ccc(F)cc3)c(SCC(=O)NCC3CCCO3)o2)cc1 (stereo unspecified)	0.6	0.2	36.3*	-6.5	-3.0
CC(Sc1nc(O)c(-c2ccccc2)c(=O)[nH]1)C(=O)Nc1ccc(Cl)cc1 (stereo unspecified)	-2.3	2.8	3.5	-31.6	-8.7
